Experimental data published in the supplement of paper PMC10849652.
The full data set covers some 8,800 targets. This sample favours those with a hit. About 0.5% of all pairs of compound and target were hits. Unmarked numbers belong to inactive results.

Key:
Test in all cases: log2 fold change, soluble protein after heating vs DMSO (PISA); higher = thermal stabilisation; K562 lysate, 10 uM; active = over 0.2 and 3.5 SD of the protein, either way, in both replicates (recomputed)
lapatinib = compound: CS(=O)(=O)CCNCc1ccc(-c2ccc3ncnc(Nc4ccc(OCc5cccc(F)c5)c(Cl)c4)c3c2)o1 [lapatinib]
Method in brief: (§1)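 A 30 min treatment with 10 μM compound was applied to crude K562 extract at 1 mg/mL protein in PBS pH 7.4 with 1 mM MgCl2. Heating for 3 min spanned 48°C-58°C, after which aliquots were pooled, adjusted to 0.5% NP-40 at 4°C and spun at 21,000xg for 90 min. TMTpro 16plex LC-MS/MS of the supernatant, with channel sums equalised, gave values recorded as log-two fold change in thermal stability against solvent controls, from duplicates.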

pictilisib = compound: CS(=O)(=O)N1CCN(Cc2cc3nc(-c4cccc5[nH]ncc45)nc(N4CCOCC4)c3s2)CC1 [pictilisib]
Method in brief: as §1

crizotinib = compound: C[C@@H](Oc1cc(-c2cnn(C3CCNCC3)c2)cnc1N)c1c(Cl)ccc(F)c1Cl [crizotinib]
Method in brief: as §1

[1] = compound: C[C@H](C1=CC=C(C=C1)C(=O)NC2=C3C=CNC3=NC=C2)N
Method in brief: as §1

duvelisib = compound: C[C@H](Nc1ncnc2nc[nH]c12)c1cc2cccc(Cl)c2c(=O)n1-c1ccccc1 [duvelisib]
Method in brief: as §1

gandotinib = compound: Cc1cc(Nc2cc(CN3CCOCC3)c3nc(C)c(Cc4ccc(Cl)cc4F)n3n2)n[nH]1 [gandotinib]
Method in brief: as §1

tozasertib = compound: Cc1cc(Nc2cc(N3CCN(C)CC3)nc(Sc3ccc(NC(=O)C4CC4)cc3)n2)n[nH]1 [tozasertib]
Method in brief: as §1

doramapimod = compound: Cc1ccc(-n2nc(C(C)(C)C)cc2NC(=O)Nc2ccc(OCCN3CCOCC3)c3ccccc23)cc1 [doramapimod]
Method in brief: as §1

bafetinib = compound: Cc1ccc(NC(=O)c2ccc(CN3CC[C@H](N(C)C)C3)c(C(F)(F)F)c2)cc1Nc1nccc(-c2cncnc2)n1 [bafetinib]
Method in brief: as §1

[2] = compound: Cc1cccc(CC(=O)N2CCc3c2ccc(-c2cn(C)c4ncnc(N)c24)c3F)n1
Method in brief: as §1

nilotinib = compound: Cc1cn(-c2cc(NC(=O)c3ccc(C)c(Nc4nccc(-c5cccnc5)n4)c3)cc(C(F)(F)F)c2)cn1 [nilotinib]
Method in brief: as §1

[3] = compound: Cc1nc(Nc2n[nH]c3c2CN(C(=O)N[C@H](CN(C)C)c2ccccc2)C3(C)C)c2sccc2n1
Method in brief: as §1

dasatinib = compound: Cc1nc(Nc2ncc(C(=O)Nc3c(C)cccc3Cl)s2)cc(N2CCN(CCO)CC2)n1 [dasatinib]
Method in brief: as §1

[4] = compound: Cc1ncc(-c2ccnc(Nc3ccc(S(C)(=O)=O)cc3)n2)n1C(C)C
Method in brief: as §1

[5] = compound: Cn1cc(-c2ccc3c(c2)CCN3C(=O)Cc2cccc(C(F)(F)F)c2)c2c(N)ncnc21
Method in brief: as §1

quisinostat = compound: Cn1cc(CNCC2CCN(c3ncc(C(=O)NO)cn3)CC2)c2ccccc21 [quisinostat]
Method in brief: as §1

tipifarnib = compound: Cn1cncc1[C@@](N)(c1ccc(Cl)cc1)c1ccc2c(c1)c(-c1cccc(Cl)c1)cc(=O)n2C [tipifarnib]
Method in brief: as §1

[6] = compound: NC(=O)Nc1cc(-c2cccc(F)c2)sc1C(=O)N[C@H]1CCCNC1
Method in brief: as §1

[7] = compound: NC(=O)c1cnc(N[C@@H]2CCCC[C@@H]2N)nc1Nc1cccc(-n2nccn2)c1
Method in brief: as §1

[8] = compound: NC1(c2ccc(-c3nc4ccn5c(=O)[nH]nc5c4cc3-c3ccccc3)cc2)CCC1
Method in brief: as §1

Chain of UniProt Q8WYQ5 (Q8WYQ5 whole entry, looked up): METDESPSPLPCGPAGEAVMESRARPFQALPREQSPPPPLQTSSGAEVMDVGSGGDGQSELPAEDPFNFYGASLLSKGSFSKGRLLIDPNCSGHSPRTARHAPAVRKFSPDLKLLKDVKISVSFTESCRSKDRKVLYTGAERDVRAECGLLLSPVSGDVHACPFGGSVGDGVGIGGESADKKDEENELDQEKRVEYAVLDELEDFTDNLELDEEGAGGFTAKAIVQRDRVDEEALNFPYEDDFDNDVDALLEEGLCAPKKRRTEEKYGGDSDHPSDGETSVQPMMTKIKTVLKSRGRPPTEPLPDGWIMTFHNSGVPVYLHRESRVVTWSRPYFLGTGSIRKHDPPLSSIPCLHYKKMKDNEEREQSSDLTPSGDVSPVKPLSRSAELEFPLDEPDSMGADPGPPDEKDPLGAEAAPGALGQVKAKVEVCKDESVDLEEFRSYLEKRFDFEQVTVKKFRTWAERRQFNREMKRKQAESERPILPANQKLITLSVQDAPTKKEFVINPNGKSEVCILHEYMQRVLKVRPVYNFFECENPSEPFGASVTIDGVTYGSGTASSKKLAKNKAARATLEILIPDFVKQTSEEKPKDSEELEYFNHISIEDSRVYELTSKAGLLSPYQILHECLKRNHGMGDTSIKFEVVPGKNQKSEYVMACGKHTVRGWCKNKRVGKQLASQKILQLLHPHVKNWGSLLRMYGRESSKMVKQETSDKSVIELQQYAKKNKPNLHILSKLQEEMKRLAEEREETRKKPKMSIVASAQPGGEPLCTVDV
Chain of UniProt Q9H2P9 (Q9H2P9 whole entry, looked up): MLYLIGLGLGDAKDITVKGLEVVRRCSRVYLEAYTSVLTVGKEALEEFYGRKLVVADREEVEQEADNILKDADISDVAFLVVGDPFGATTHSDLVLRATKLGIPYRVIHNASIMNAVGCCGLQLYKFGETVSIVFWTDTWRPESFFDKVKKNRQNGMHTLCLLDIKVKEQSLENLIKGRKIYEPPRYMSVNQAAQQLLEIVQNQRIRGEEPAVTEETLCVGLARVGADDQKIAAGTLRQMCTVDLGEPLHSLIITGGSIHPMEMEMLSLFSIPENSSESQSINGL
Chain of UniProt Q9H4E7 (Q9H4E7 whole entry, looked up): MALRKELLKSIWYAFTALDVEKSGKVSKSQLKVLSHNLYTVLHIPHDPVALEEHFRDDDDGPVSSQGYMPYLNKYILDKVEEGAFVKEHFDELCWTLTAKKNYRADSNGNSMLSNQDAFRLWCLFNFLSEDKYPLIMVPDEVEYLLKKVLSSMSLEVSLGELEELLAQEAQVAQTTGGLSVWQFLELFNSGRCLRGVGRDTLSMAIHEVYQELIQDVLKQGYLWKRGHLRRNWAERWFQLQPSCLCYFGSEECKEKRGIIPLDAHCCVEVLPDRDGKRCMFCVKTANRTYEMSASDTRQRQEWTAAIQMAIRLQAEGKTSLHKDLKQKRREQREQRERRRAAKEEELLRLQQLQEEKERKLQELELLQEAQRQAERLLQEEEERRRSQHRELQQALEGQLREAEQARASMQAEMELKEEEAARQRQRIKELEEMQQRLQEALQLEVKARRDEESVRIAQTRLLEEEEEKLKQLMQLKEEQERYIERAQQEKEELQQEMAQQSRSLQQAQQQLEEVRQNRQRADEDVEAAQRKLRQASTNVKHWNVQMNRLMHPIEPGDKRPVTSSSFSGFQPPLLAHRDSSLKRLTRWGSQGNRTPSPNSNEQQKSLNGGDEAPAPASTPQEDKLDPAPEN
Chain of UniProt A8TX70 (A8TX70 whole entry, looked up): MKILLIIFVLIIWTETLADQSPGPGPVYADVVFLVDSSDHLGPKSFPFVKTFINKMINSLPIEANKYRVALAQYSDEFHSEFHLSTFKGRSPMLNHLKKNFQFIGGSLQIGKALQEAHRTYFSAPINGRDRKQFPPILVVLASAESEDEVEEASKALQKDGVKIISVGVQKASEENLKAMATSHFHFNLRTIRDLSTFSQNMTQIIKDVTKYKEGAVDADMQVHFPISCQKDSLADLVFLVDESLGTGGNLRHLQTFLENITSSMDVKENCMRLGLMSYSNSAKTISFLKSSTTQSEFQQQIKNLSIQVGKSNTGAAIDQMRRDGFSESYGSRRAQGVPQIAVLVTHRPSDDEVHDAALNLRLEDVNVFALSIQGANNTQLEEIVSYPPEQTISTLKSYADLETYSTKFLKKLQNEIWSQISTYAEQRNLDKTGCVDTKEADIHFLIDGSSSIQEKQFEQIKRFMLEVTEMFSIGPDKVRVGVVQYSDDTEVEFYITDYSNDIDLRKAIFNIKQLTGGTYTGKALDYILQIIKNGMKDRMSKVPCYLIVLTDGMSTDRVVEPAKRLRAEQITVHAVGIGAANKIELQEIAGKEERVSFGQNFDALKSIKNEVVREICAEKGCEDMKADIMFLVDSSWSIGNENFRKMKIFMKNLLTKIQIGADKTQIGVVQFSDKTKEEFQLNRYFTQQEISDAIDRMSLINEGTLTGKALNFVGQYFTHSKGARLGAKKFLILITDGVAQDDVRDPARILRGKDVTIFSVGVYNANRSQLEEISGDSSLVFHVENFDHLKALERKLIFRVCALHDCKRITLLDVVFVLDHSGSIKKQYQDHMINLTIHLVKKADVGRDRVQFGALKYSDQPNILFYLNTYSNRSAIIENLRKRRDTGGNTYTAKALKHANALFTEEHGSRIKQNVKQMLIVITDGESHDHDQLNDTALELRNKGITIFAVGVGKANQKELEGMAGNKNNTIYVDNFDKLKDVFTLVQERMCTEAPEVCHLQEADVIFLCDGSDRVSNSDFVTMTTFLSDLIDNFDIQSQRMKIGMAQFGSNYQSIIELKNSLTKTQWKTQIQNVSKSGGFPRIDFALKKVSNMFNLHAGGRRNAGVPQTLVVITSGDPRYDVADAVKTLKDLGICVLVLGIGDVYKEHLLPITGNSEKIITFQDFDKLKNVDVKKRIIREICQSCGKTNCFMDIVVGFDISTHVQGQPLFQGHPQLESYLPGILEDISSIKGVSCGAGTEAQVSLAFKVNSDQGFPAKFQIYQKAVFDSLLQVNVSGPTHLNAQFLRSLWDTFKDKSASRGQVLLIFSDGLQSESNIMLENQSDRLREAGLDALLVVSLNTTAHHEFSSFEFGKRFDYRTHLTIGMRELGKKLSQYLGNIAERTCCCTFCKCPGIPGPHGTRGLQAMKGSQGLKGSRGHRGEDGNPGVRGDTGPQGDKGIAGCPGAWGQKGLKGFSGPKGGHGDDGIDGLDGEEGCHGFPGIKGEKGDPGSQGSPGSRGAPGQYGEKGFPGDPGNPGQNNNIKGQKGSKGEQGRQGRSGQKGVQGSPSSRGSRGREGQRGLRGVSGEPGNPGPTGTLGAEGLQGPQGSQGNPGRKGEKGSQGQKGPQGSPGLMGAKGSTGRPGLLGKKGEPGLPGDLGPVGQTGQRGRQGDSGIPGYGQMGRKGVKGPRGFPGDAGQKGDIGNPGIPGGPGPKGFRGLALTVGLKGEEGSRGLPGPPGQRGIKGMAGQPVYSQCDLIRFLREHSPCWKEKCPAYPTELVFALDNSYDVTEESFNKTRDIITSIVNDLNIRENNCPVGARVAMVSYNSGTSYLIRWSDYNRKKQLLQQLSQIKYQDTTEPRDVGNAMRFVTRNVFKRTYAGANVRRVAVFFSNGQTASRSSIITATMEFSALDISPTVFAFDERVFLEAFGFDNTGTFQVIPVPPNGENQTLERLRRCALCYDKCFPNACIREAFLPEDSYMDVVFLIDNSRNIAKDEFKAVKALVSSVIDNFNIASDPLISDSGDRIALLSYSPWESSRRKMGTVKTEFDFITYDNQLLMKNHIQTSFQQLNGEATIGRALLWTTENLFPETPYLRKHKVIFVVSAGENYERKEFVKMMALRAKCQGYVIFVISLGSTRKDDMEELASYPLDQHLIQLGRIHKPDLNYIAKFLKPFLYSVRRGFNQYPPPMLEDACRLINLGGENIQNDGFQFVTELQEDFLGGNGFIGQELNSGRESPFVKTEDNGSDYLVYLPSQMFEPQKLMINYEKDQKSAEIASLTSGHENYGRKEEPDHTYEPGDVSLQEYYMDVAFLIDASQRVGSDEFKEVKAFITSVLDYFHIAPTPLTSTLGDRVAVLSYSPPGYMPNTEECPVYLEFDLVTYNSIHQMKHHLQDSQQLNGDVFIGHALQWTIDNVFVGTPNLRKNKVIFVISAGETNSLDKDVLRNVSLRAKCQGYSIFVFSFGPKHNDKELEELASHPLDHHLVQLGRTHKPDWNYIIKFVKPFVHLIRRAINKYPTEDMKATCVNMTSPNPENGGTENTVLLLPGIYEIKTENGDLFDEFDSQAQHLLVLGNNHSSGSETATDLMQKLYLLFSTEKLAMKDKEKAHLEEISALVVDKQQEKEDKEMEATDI
Chain of UniProt O60762 (O60762 whole entry, looked up): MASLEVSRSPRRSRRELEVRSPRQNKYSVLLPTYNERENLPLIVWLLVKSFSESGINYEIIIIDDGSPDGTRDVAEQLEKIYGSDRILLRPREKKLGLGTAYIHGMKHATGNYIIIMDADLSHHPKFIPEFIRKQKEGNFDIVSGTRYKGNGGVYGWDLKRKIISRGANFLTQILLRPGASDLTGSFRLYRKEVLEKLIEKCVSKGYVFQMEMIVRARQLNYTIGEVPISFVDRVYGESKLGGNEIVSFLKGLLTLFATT
Chain of UniProt Q96DG6 (Q96DG6 whole entry, looked up): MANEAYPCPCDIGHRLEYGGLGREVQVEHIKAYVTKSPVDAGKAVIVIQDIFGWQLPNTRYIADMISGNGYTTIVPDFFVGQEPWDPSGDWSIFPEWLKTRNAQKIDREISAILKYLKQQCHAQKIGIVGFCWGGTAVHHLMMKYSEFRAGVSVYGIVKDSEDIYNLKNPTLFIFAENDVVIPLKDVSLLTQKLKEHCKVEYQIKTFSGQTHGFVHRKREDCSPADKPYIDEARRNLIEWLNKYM

| Target | log2 fold change (lapatinib) | log2 fold change (pictilisib) | log2 fold change (crizotinib) | log2 fold change [1] | log2 fold change (duvelisib) | log2 fold change (gandotinib) | log2 fold change (tozasertib) | log2 fold change (doramapimod) | log2 fold change (bafetinib) | log2 fold change [2] | log2 fold change (nilotinib) | log2 fold change [3] | log2 fold change (dasatinib) | log2 fold change [4] | log2 fold change [5] | log2 fold change (quisinostat) | log2 fold change (tipifarnib) | log2 fold change [6] | log2 fold change [7] | log2 fold change [8] |
| --- | --- | --- | --- | --- | --- | --- | --- | --- | --- | --- | --- | --- | --- | --- | --- | --- | --- | --- | --- | --- |
| CMBL (UniProt Q96DG6) | -0.024 | 0.076 | 0.065 | -0.162 | 0.031 | 0.127 | 0.016 | -0.021 | -0.028 | -0.001 | -0.029 | 0.054 | 0.155 | 0.006 | -0.025 | -0.047 | -0.001 | -0.027 | -0.023 | 0.149 |
| COL6A5 (UniProt A8TX70) | -0.07 | -0.035 | -0.197 | -0.966 (active) | 0.013 | 0.295 | -0.099 | 0.053 | -0.13 | 0.486 (active) | 0.134 | 0.009 | -0.11 | -0.185 | -0.038 | -0.377 | -0.236 | 0.017 | 0.051 | -0.014 |
| CHEK1 (UniProt O14757) | -0.008 | -0.003 | -0.021 | 0.174 | -0.009 | -0.014 | 0.017 | 0.04 | -0.025 | 0.015 | -0.011 | -0.158 | 0.02 | -0.048 | -0.007 | -0.032 | 0.016 | 0.242 (active) | 0.003 | -0.042 |
| DEF6 (UniProt Q9H4E7) | -0.021 | 0.057 | -0.095 | -0.049 | 0.013 | 0.032 | 0.009 | 0 | 0.151 | 0.188 | -0.058 | 0.046 | -0.034 | 0.033 | 0.006 | -0.044 | 0.027 | 0.067 | 0.044 | -0.01 |
| DGCR8 (UniProt Q8WYQ5) | -0.023 | -0.048 | 0.039 | -0.056 | -0.014 | -0.032 | -0.012 | 0.04 | -0.009 | 0.044 | -0.01 | -0.002 | -0.061 | -0.029 | -0.02 | -0.007 | 0.03 | -0.032 | -0.048 | 0.003 |
| COG2 (UniProt Q14746) | -0.009 | -0.03 | -0.041 | -0.025 | 0.025 | -0.118 | 0.012 | 0.009 | -0.027 | 0.02 | 0.024 | 0.008 | -0.024 | 0.096 | -0.002 | -0.029 | -0.06 | 0.055 | 0.001 | 0.009 |
| DPH5 isoform 5 (UniProt Q9H2P9) | 0.009 | 0.025 | 0.126 | -0.019 | 0.128 | 0.495 (active) | 0.005 | -0.024 | 0.143 | 0.101 | -0.01 | 0.289 | 0.418 (active) | 0.009 | 0.062 | 0.003 | 0.017 | -0.048 | -0.025 | 0.377 (active) |
| DPM1 (UniProt O60762) | -0.003 | 0.009 | 0.009 | 0.028 | -0.018 | -0.097 | -0.014 | -0.046 | -0.061 | 0.061 | 0.013 | 0.019 | 0.028 | -0.014 | 0.044 | 0.057 | 0.03 | 0.038 | 0.019 | -0.057 |
